Experimental data: PubChem BioAssay (Tox21)
Records with an inconclusive call do not appear. Activity calls are given as the source filed them. Calls come from the whole dose curve; as a rule, active = well fitted cell-killing curve with a large enough effect in the repeat runs; inconclusive = weak or mixed curves, or effect the other way; inactive = flat fitted curve, though single readings scatter.

Assay: qHTS RealTime-Glo MT Cell Viability Assay in HEK293 cells - 16 hour (AID 1224872); note: top concentration of the series differs between compounds; nearly all actives have a fitted effect of over 50% in size
Details: RealTime-Glo luminescence; series mostly up to 76.8 µM; activity change, negative = cytotoxicity: at the top concentration
Excerpt: National Center for Advancing Translational Sciences [NCATS]
NIH Chemical Genomics Center [NCGC]
U.S. Environmental Protection Agency [EPA]
National Institutes of Environmental Health Sciences [NIEHS]
National Toxicology Program [NTP]
U.S. Food and Drug Administration [FDA]
Measure of cell viability is critical in the cell-base assay. Analysis of cell viability is necessary for the characterization of cell responses to cytotoxic drugs and environmental stress. A RealTime-Glo MT Cell Viability Assay to monitor cell viability in real time of continues cell culture during 40 hours of compound treatment was used to screen Tox21 10K library compounds in Hek293 cells. The RealTime-Glo MT Cell Viability Assay is a nonlytic, homogeneous, bioluminescent method to measure cell viability in real time using a simple, plate-based method. The assay involves adding NanoLuc luciferase and a cell-permeant prosubstrate to cells in culture. Viable cells reduce the proprietary prosubstrate to generate a substrate for NanoLuc luciferase. This substrate diffuses from cells into the surrounding culture medium, where it is rapidly used by the NanoLuc Enzyme to produce a luminescent signal. The signal correlates with the number of viable cells, making the assay well suited for cytotoxicity studies.
Tox21 Assay Protocol Summary:
The mixture of Hek293 cell suspension and reagents were dispensed at 600cells/6 ul/well in 1536-well tissue culture treated black solid bottom plates using a Multidrop dispenser. After the assay plates were incubated at a 37 C/5% CO2 incubator for 5 hours, 23 nL of compounds dissolved in DMSO, positive and negative controls was transferred to the assay plate by a pintool work station. The plates were incubated at 37 C for 40 hours. The luminescence intensity were measured at 0h, 8h, 16h, 24h, 32h and 40h time points using ViewLux plate reader during compound treatment.
% is set by controls: 0 for no effect and ±100 for the full control effect.

Compound	activity change, negative = cytotoxicity	Potency
c1cnc(N2CCN(Cc3ccc4c(c3)OCO4)CC2)nc1	-1.13% [at 35.3 µM] (inactive)	–
CN1CCC(=C2c3ccccc3CC(=O)c3sccc32)CC1	-18.4% [at 35.3 µM] (inactive)	–
CN(C(=O)c1c(O)c2ccccc2n(C)c1=O)c1ccccc1	0.562% [at 35.3 µM] (inactive)	–
C[C@@H]1CCN(C(=O)[C@H](CCCN=C(N)N)NS(=O)(=O)c2cccc3c2NC[C@H](C)C3)[C@@H](C(=O)O)C1	6.03% [at 35.3 µM] (inactive)	–
CCCCCCCCCCCC	16.6% (inactive)	–
NCCCNCCSP(=O)(O)O	0.443% [at 6.97 µM] (inactive)	–
NC(=O)c1ccc([N+](=O)[O-])cc1	6.83% (inactive)	–
CC(=O)N(CC(O)CO)c1c(I)c(C(=O)NCCO)c(I)c(C(=O)NCC(O)CO)c1I (stereo not given)	1.36% [at 35.3 µM] (inactive)	–
OC1CCCCC1c1ccccc1 (stereo not given)	7.69% (inactive)	–
OC[C@]1(O)OC[C@@H](O)[C@H](O)[C@@H]1O	–	inactive
COC(C)(C)CCCC(C)CC=O (stereo not given)	9.19% (inactive)	–
COc1ccc2c(c1)CCCC2=O	2.23% [at 35.3 µM] (inactive)	–
CCOC(=O)Nc1ccc(NCc2ccc(F)cc2)nc1N	1.82% [at 35.3 µM] (inactive)	–
Cc1cccn2c(=O)c(-c3nnn[nH]3)cnc12	2% [at 15.8 µM] (inactive)	–
COc1ccccc1OCC(O)CN1CCN(CC(=O)Nc2c(C)cccc2C)CC1 (stereo not given)	-9.63% [at 35.3 µM] (inactive)	–
CCO[Si](CCC1CCC2OC2C1)(OCC)OCC (stereo not given)	8.22% (inactive)	–
OCCCC1CCCCC1	10.4% (inactive)	–
C/C=C(\C)C#N	-3.46% (inactive)	–
N[C@H](C(=O)O)c1ccc(O)cc1	4.17% [at 15.8 µM] (inactive)	–
OC(CCN1CCCCC1)(c1ccccc1)C1CC2C=CC1C2 (stereo not given)	-11.6% [at 35.3 µM] (inactive)	–

Compound	activity change, negative = cytotoxicity	Potency
Cc1cc(O)cc2c1O[C@](C)(CCC[C@H](C)CCC[C@H](C)CCCC(C)C)CC2	6.1% [at 35.3 µM] (inactive)	–
C=C[Si](OC(=C)C)(OC(=C)C)OC(=C)C	24.4% (inactive)	–
CCCCC(CC)COC(=O)c1ccccc1O (stereo not given)	0.487% [at 35.3 µM] (inactive)	–
C=CCOCC(CC)(CO)COCC=C	5.69% (inactive)	–
CC(C)(O)C(=O)c1ccccc1	-2.14% (inactive)	–
CC(=O)CC(C)(C)C1CCCCC1	5.65% (inactive)	–
CCCN(CCC)CCc1cccc2c1CC(=O)N2	10.2% [at 35.3 µM] (inactive)	–
NS(=O)(=O)c1cc2c(cc1Cl)NC(C1CC3C=CC1C3)NS2(=O)=O (stereo not given)	21.8% [at 35.3 µM] (inactive)	–
C=C1CC[C@H]2C[C@@H]1C2(C)C	3.32% (inactive)	–
CCCCOCCOCCOCCCC	6.53% (inactive)	–
Cc1ccc(C#N)cc1	3.21% (inactive)	–
Nc1c2c(nc3ccccc13)CCCC2O (stereo not given)	3.32% [at 35.3 µM] (inactive)	–
CN1CCN(c2cc3c(cc2F)c(=O)c(C(=O)O)cn3-c2ccc(F)cc2)CC1	-3.34% [at 35.3 µM] (inactive)	–
NC(CSCC(=O)O)C(=O)O (stereo not given)	10.7% [at 35.3 µM] (inactive)	–
Cc1cccc(C)c1NC(=O)C(C)N (stereo not given)	9.24% [at 35.3 µM] (inactive)	–
O=C(O)CNC(=O)c1ccc([N+](=O)[O-])cc1	3.21% (inactive)	–
CO[Si](CCCOCC1CO1)(OC)OC (stereo not given)	–	inactive
CC(C)(O)C#CC(C)(C)O	3.76% (inactive)	–
Cc1cc2c(cc1S(N)(=O)=O)S(=O)(=O)CCC2	4.1% [at 35.3 µM] (inactive)	–
CC(=O)OCC(=O)[C@@]1(O)CC[C@H]2[C@@H]3CCC4=CC(=O)CC[C@]4(C)[C@H]3C(=O)C[C@@]21C	-11.1% [at 35.3 µM] (inactive)	–
